# Compounds with a hit are over-represented: about 2.4% of the library has one in this group of screens.
# CHT PAM – allosteric activators of human choline transporter CHT; Q9GZV3; CHT-expressing cells, membrane potential dye, choline EC20; hits give high values; LV-AA mutant CHT in HEK293 cells; B-score at 10 µM; 0.49% of 310,000 active; AID 488977;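 active means initial fluorescence not abnormally high and integrated response B-score, plate-corrected, over 3 SD above library mean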
# TMEM16A inh – inhibitors of mouse TMEM16A calcium-activated chloride channel | Q8BHY3 | AID 588511 | 1.2% of 310,000 active | HEK293 TMEM16A/YFP iodide influx fluorescence, ionomycin | normalized B-score (activity score, 25-100; higher = stronger inhibition) at 10 µM;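 active means ratio plate-corrected score three or more library SD toward inhibition, starting fluorescence score within five deviations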;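 further: score derived from kinetic fluorescence span divided by baseline fluorescence per well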
# Target sequence (Q8BHY3 whole entry, looked up): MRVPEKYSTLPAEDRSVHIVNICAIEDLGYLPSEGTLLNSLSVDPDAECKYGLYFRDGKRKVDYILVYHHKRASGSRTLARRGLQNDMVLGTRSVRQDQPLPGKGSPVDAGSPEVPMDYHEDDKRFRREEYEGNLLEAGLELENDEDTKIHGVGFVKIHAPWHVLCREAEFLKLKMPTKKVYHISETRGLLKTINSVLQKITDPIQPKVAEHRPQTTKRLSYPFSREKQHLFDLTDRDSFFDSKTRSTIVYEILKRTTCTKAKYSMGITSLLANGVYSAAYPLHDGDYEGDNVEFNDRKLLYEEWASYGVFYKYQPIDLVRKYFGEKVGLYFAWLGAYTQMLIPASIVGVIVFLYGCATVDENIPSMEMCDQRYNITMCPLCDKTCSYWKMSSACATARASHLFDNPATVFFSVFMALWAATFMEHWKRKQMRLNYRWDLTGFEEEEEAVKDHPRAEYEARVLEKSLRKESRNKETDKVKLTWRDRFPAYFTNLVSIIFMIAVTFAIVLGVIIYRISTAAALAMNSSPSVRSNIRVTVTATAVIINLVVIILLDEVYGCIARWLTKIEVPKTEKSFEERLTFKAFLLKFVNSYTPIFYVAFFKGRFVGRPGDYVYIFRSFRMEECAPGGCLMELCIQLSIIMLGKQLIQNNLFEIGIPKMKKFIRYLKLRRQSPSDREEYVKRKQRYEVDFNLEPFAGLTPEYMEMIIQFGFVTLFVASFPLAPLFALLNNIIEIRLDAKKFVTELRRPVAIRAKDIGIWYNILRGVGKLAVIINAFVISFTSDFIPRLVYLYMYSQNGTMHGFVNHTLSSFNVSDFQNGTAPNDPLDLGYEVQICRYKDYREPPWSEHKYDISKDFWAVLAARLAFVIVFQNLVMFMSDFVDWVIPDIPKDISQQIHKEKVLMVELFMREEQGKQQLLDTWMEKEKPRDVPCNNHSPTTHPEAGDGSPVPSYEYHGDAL
# CHT block – human CHT choline transport inhibition; 0.86% of 310,000 active; Q9GZV3; CHT-expressing cells, membrane potential dye, choline response; hits give low values; B-score at 10 µM;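 active means B-score over 3 SD under the library average, and starting fluorescence ratio not unusually high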;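 further: choline stimulus applied at its EC90 after an EC20 pre-addition; B-score computed on integrated fluorescence ratio after choline addition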
# TMEM16A act – activators or potentiators of mouse TMEM16A chloride channel; HEK293 TMEM16A/YFP-H148Q/I152L, iodide quench fluorescence; hits give low values; B-score at 10 µM; 0.3% of 340,000 active; AID 623877;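 active means fluorescence-ratio B-score plate-corrected deviation score at least 3 library SD below zero, with starting fluorescence score within 5 deviations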;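 further: channel opened by trigger with iodide after compound preincubation; score built on the fluorescence ratio of max minus min over baseline; more negative score means more quench and so TMEM16A activation or potentiation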
# CHT act confirm – confirmation of human choline transporter (CHT) activators; shares compounds with CHT PAM; CHT-expressing cells, membrane potential dye fluorescence (FDSS); % of choline EC20–EC90 response window; HEK293 expressing CHT LV-AA mutant; choline added at its EC20; activation, % at 10 µM; 91% of 2,500 active; AID 504833;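 active means primary screen active, with duplicate mean activation above negative control mean plus 3 SD, cut at about 11% in these data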
# HEK293 MP dye – activity in parental HEK293 cells lacking CHT | shares compounds with CHT PAM | membrane potential dye fluorescence (FDSS); measured after EC20 choline addition | AID 623908 | ratio readout change at 10 µM, hits read low | 62% of 2,500 active;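 active means duplicate-averaged ratio beyond 3 SD from buffer wells, up or down, though filed actives are nearly all decreases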
# An asterisk follows results filed as active; i = inactive; . = not tested or not shown.
SMILES,CHT PAM,TMEM16A inh,CHT block,TMEM16A act,CHT act confirm,HEK293 MP dye
COc1ccc(-n2c(-c3ccc(Cl)cc3)c[n+]3c2CCCCC3)cc1,12*,i,i,i,44*,i
Cn1c(=O)c([N+](=O)[O-])c(NCCCn2ccnc2)c2ccccc21,i,i,i,i,58*,-55*
CCOC(=O)[C@@H]1[C@H]2COc3ccc(Br)cc3[C@@H]2N2C(=O)N(c3ccccc3)C(=O)[C@@]12C,8.7*,i,i,i,20*,i
Cc1ccc(OCCC(=O)OCC(=O)Nc2ccc(C)c(S(=O)(=O)N3CCOCC3)c2)cc1,.,.,.,i,.,.
CC(C)(C)c1nn(-c2ccccc2)c2[nH]c(=O)c(C=O)cc12,i,i,i,i,.,.
Cc1ccc(CSCCNS(=O)(=O)c2ccc(C)cc2)cc1,i,i,i,i,.,.
COc1ccc2c(c1)C(C)=CC(C)(C)N2S(=O)(=O)c1ccc(C)cc1,7.9*,i,i,i,41*,i
Cn1c(Cc2cccs2)nnc1SCC(=O)N1CCCc2ccccc21,i,i,i,i,.,.
O=C(Nc1ccc(N2CCOCC2)c(Cl)c1)c1ccc(-n2cnnc2)cc1Cl,i,i,i,i,.,.
Cc1cc(C)nc(NC(N)=NCCc2c[nH]c3ccccc23)n1,8.6*,i,i,i,60*,-61*
CCOC(=O)CNc1c(-c2ccc(O)cc2)nc2ccccn12,i,i,i,.,56*,-44*
COc1ccccc1N(CC(=O)NCCN1CCOCC1)S(=O)(=O)c1ccccc1,i,i,i,i,.,.
Cc1onc(-c2ccccc2)c1C(=O)NC(=S)NNC(=O)c1ccncc1,i,i,i,i,.,.
CCOC(=O)C1CCCN(S(=O)(=O)c2ccc(C)cc2)C1 (stereo unspecified),i,i,i,i,.,.
COc1ccc2c(c1)c(C)cc[n+]2Cc1ccccc1,6.7*,i,i,i,74*,-67*
COc1ccc(OC)c2c(C)cc(NCCN3CCOCC3)nc12,9.2*,i,i,i,65*,-60*
COCCSc1nc(N)c2c3c(sc2n1)CN(C)CC3,6.4*,i,i,i,41*,-51*
CCn1cc(CN2CCCC(CNS(=O)(=O)c3cccc4cccnc34)C2)cn1 (stereo unspecified),i,i,i,i,.,.
Cc1cc(NCC2CCCCC2)nc2ccccc12,i,i,i,i,.,.
COc1ccccc1C(=O)NNC(=S)NC(=O)c1cccs1,i,i,i,i,.,.
COc1cc(OC)c2nc(C)c3c(c2c1)N(c1ccc(O)cc1)CC3,6.4*,i,i,i,34*,-42*
FC(F)(F)c1cccc(-c2nnc(-c3ccccc3)c(N3CCOCC3)n2)c1,i,i,i,i,.,.
COc1cc(/C=C(\C#N)C(=O)Nc2cccc(C(=O)O)c2)ccc1OCc1ccc(F)cc1,i,i,i,i,.,.
CCN(CC)CCCNC(=O)c1cc2c(=O)n(C)c3ccccc3c2n1C,6.7*,i,i,i,49*,-23*
Cc1cc(C)nc(NS(=O)(=O)c2ccc(CC(C)C)cc2)c1,i,i,i,i,.,.
SMILES,CHT PAM,TMEM16A inh,CHT block,TMEM16A act,CHT act confirm,HEK293 MP dye
CCCCN(CC)C(=S)Nc1ccc2nc(N3CCN(C)CC3)cc(C)c2c1,i,i,i,i,26*,-26*
COc1cc2c(cc1OC)-c1cc(Nc3ccccc3)nc(=O)n1CC2,i,i,i,i,.,.
O=C1CCCC2=C1C(c1ccsc1)CC(=O)N2c1ccccc1F (stereo unspecified),i,i,i,i,.,.
Cc1cc(=O)n2nc(-c3ccc(C(F)(F)F)cc3)sc2n1,6.8*,i,i,i,42*,-35*
CSc1nc(NNC=O)cc(Oc2ccc(NC(C)=O)cc2)n1,i,i,i,i,.,.
COC(=O)C1CN(C(=O)C(C)Oc2ccc(C(C)C)cc2)c2ccccc2O1 (stereo unspecified),i,i,i,i,18*,i
Cc1cccn2cc(CNc3ccccc3)nc12,i,i,i,i,31*,-26*
Cc1ccc(C(=O)NC(=S)NNC(=O)c2ccccc2)cc1,i,i,i,i,.,.
Cc1ccc(N/C(N)=N/c2nc(CSc3nnc(C)s3)cc(=O)[nH]2)c(C)c1,6.9*,i,i,i,24*,i
CC1CCN(S(=O)(=O)c2ccc3c(ccn3CCC(=O)N3CCCCC3)c2)CC1,i,i,i,i,.,.
COc1ccc(S(=O)(=O)N2c3ccc(F)cc3CCC2C)cc1 (stereo unspecified),i,i,i,i,44*,i
C=CCNC(=O)c1c(Cl)nc(C)c([N+](=O)[O-])c1C,i,i,i,i,.,.
Cc1cc(N2CCN(Cc3cn(C)nc3-c3ccccc3F)CC2)cc(C)n1,i,i,i,i,77*,-74*
Cc1nnc(SCCn2c(N3CCN(C)CC3)nc3c2c(=O)[nH]c(=O)n3C)s1,6.9*,i,i,i,59*,-67*
CC[n+]1c(/C=C/N(C)c2ccccc2)oc2ccc(F)cc21,i,i,i,i,30*,-39*
CC(Nc1ccnc2cc(Cl)ccc12)c1ccc(S(N)(=O)=O)cc1 (stereo unspecified),i,i,i,i,35*,-46*
Cc1n(C)c2cc(Cl)ccc2[n+]1Cc1ccccc1,9.3*,i,i,i,65*,-44*
COc1ccc(CCNC(=O)CSc2nc(=O)n3cccc(C)c3n2)cc1OC,i,i,i,i,.,.
O=C(c1ccc(COc2c(F)c(F)c(F)c(F)c2F)o1)N1CCN(Cc2ccc3c(c2)OCO3)CC1,i,i,i,i,.,.
Cc1ccc([C@@H]2CC=C(C(=O)O)[C@H](c3ccc(F)cc3)N2S(=O)(=O)c2ccc(C)cc2)cc1,i,i,i,i,.,.
CCN(CC)CCNC(=O)c1cc2c(-c3ccc(Cl)cc3)nn(C)c2s1,9.9*,i,i,i,33*,-21*
Cc1nc2ccc(Br)cc2c2c1CC(CO)O2 (stereo unspecified),6.9*,i,i,i,53*,-53*
CCOc1ccc(Nc2nc(NCC3CCCO3)c3ccccc3n2)cc1 (stereo unspecified),i,i,i,i,23*,-31*
COc1ccc(C)cc1Nc1n[n+](-c2ccccc2)c(-c2ccc(SC)cc2)s1,7.8*,i,i,i,46*,i
Cc1ccccc1/C=C/C1=NCCN1,7.2*,i,i,i,40*,-38*

# High-throughput results from PubChem.
